12-LOX inh – inhibitors of human 12S-lipoxygenase ALOX12; 580,000 tested, 1.1% active; purified 12hLO, xylenol orange hydroperoxide absorbance; AID 1671190; Potency, µM (doses to about 108 µM), without a hit: top-dose activity change, negative = inhibition, hits mostly inhibitors
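Purified human 12hLO (150 nM final) in 25 mM Hepes, 0.01% Triton X-100, pH 7.0 was preincubated 15 min at room temperature with compound. Then 40 uM arachidonic acid was added, 30 min. Hydroperoxide was read by Fe-XO absorbance ratio 573/405 nm.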
GCN5L2 inh – GCN5L2 (KAT2A) acetyltransferase inhibition; Potency, µM (highest dose often 58.9 µM), without a hit: at the highest dose activity change, negative = inhibition, actives largely listed as inhibitors; Q92830; GCN5L2 HAT assay, ThioGlo1 CoA-SH fluorescence; 390,000 tested, 0.21% active
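GCN5L2 (20 nM) in 50mM HEPES pH 7.5, 0.1mM EDTA, 0.01% Tween-20 preincubated 15 min with compounds at room temperature. Reaction started with H3(1-25) 75uM, acetyl-CoA 70uM, ThioGlo1 50uM; CoA-thiol fluorescence (Ex340/Em540) read at 0 and 20 min.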
PLK1 PBD block – inhibitors of human PLK1 polo-box domain binding; P53350; Plk1 PBD binding of FITC phosphopeptide, fluorescence polarization; Potency, µM, for the others: max response, negative = inhibition, usual class: inhibitors; 360,000 tested, 2.8% active; AID 720504; also: series mostly up to about 57 µM; nearly all actives have a fitted effect of over 65% in size
VDR inh – inhibitors of human vitamin D receptor; VDR-SRC2-3 peptide fluorescence polarization, 2 h; Potency, µM, without a hit: max response, negative = inhibition, hits mostly inhibitors; 400,000 tested, 0.93% active; AID 504847
Target sequence (P11473 whole entry, looked up): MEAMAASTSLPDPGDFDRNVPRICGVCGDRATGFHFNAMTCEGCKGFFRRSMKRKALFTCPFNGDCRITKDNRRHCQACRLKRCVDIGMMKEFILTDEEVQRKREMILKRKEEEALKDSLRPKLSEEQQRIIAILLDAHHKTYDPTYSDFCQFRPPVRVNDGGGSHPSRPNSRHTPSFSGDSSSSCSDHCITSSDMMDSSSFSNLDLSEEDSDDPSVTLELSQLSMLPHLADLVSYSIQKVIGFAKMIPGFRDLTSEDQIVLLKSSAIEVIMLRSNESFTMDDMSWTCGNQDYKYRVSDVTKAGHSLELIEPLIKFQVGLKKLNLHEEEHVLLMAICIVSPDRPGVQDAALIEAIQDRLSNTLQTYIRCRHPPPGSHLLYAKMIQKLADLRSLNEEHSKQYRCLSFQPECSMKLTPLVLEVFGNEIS
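After 23 nl compound addition and a short centrifugation, plates sat for 2 hours at ambient temperature; polarization of fluorescence then indicated loss of VDR binding to peptide SRC2-3.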
* = called active by the depositor; u = inconclusive; x = not tested or not shown; ! = not active in a repeat; [ ] = remark or other dose. Most compounds without a hit are left out; they make up all but 3% or so of the library. Calls follow the shape of the dose curve; as a rule, active = well fitted curve in the direction sought with a large enough effect; inconclusive = small, poorly fitted or top-dose-only effect, or another doubt; inactive = no such curve, though single readings can be large; an effect the other way counts as inactive or inconclusive. % is scaled to controls: 0 for no effect and ±100 for the full control effect; potency is read from the fitted curve at half-maximal effect.

SMILES	12-LOX inh	GCN5L2 inh	PLK1 PBD block	VDR inh
O=c1c2cn[nH]c2nc(SCc2ccccc2F)n1-c1ccc(Br)cc1	-9%	-6%	2%	14%
Cc1ccccc1-c1cc(C(=O)Nc2sc(C(=O)OC(C)C)c(C)c2C#N)c2ccccc2n1	0%	0%	11µM*	u
Cc1cccc(C(=O)Nc2scc(-c3ccc(Br)cc3)c2C(=O)O)c1	4%	x	30µM*	-5%
CCC1Oc2ccc(NS(=O)(=O)c3ccccc3)cc2CN(Cc2ccc(F)cc2)C1=O (stereo unspecified)	14µM*	x	x	x
Clc1cccc(CNCCOc2ccccn2)c1	-42%	x	x	x
Cc1ccc(C2=Nc3ccc(Cl)cc3OC2)cc1	22µM*	x	x	x
CCOc1cc(C2C(C#N)=C(N)OC(C)=C2C(C)=O)cc(Br)c1O (stereo unspecified)	u	-3%	24µM*	3%
OC(CN1CCCCC1)Cn1c2ccccc2c2cc(Br)ccc21 (stereo unspecified)	0%	2%	-16%	-10%
O=c1[nH]c2ccccc2nc1CCc1ccccc1	-2%	-15%	27µM*	7%
CN[C@@H]1[C@H](O[C@@H]2O[C@H](C)[C@@](O)(CO)[C@H]2O[C@H]2[C@H](O)[C@H](O)[C@H](N=C(N)N)[C@@H](O)[C@@H]2N=C(N)N)O[C@@H](CO)[C@H](O)[C@H]1O	x	-5%	x	50µM*
CNC(=O)NC(=O)C(C)Sc1ccccc1Cl (stereo unspecified)	-6%	x	x	x
CC(C)n1nccc1NC(=O)COc1ccc(C#N)cc1Cl	8%	x	x	x
CCc1ccc(-c2nc(CSCC(=O)NCC(OC)OC)c(C)o2)cc1	-1%	x	x	x
O=C(CS(=O)(=O)Cc1ccccc1)Nc1ccc(Br)cc1F	9%	x	-1%	-24%
Cc1ccc(S(=O)(=O)N2[C@@H](c3ccc(Cl)cc3)C(C(=O)O)=C[C@H]2CC2CCCC2)cc1	u	-24%	19µM*	-24%
O=C(Cn1cc2c(n1)CCCC2)NCc1cccnc1	276%	-5%	-1%	8%
CCOC(=O)c1ccc(-n2c(CCC(=O)O)ccc2-c2cccs2)cc1	-28%	-17%	19µM*	u
O=C(COC(=O)c1ccc(S(=O)(=O)N2CCCCCC2)cc1)Nc1ccc(Cl)cn1	-12%	x	x	x
Cc1ccc(-c2nnc(C3CN(C(=O)c4ccc(Cl)s4)CC34CCOCC4)o2)cc1 (stereo unspecified)	16%	x	x	x
CC(C)CNC(=O)CCCc1nnc2c(=O)n(-c3ccc(Cl)cc3)ccn12	3%	x	x	x
O=[N+]([O-])c1c(Nc2cccc(Cl)c2Cl)cc(Cl)c2nonc12	16µM*	x	x	x
CN1C(=O)C(=O)/C(=C(/O)c2ccc(Br)cc2)C1c1ccc(F)cc1 (stereo unspecified)	25µM*	-2%	2%	-15%
CC1CCN(C(=O)CCc2ncc(-c3c(F)cccc3F)o2)CC1	47%	x	x	x
Cc1ccc(S(=O)(=O)C(C#N)c2nc3ccccc3nc2N2CCCC2)cc1 (stereo unspecified)	u	-28%	34µM*	u
COc1ccc(-c2nc(CN3CCC(C(=O)NCC4CCCO4)CC3)c(C)o2)cc1OC (stereo unspecified)	-11%	0%	21µM*	-30%
SMILES	12-LOX inh	GCN5L2 inh	PLK1 PBD block	VDR inh
Cc1ccc(N2C(=O)CC(Nc3ccccc3)C2=O)cc1 (stereo unspecified)	7%	-4%	-1%	-9%
CCOC(=O)NCCOC(=O)Nc1ccc(Cl)cc1	1%	0%	u	6%
CC(C)c1nnc(NC(=O)c2nc(SCc3ccc(F)cc3)ncc2Cl)s1	7%	-11%	x	0%
Cc1ccc(CCC(=O)N2CCC(CO)(CN3CCCC3)CC2)cc1	2%	x	x	x
COC(=O)c1cc(NCc2c(F)cccc2Cl)ccc1N1CCOCC1	16%	-3%	-9%	5%
CCOCCCn1c(SCC(=O)NC2CCCC2)nc2ccccc2c1=O	-1%	-4%	27µM*	u
COc1ccc2cc(Br)ccc2c1CC(=O)N(C)C	246%	-12%	-3%	0%
NC(N)=NC(N)=Nc1ccccc1Br	-2%	x	x	x
CCCCc1oc2ccc(NS(C)(=O)=O)cc2c1C(=O)c1ccc(OCCCN(CCCC)CCCC)cc1	40µM*!	x	x	x
c1ccc(CNc2nc(-c3cccnc3)nc3ccccc23)cc1	u	u	-8%	18µM*!
Cc1cc(=O)oc2cc(OCC(=O)NC(=O)NC3CCCCC3)ccc12	-6%	x	x	x
Cc1ccc(NC(=O)C2CCCN(c3cnn(Cc4ccccc4)c(=O)c3)C2)c(C)c1 (stereo unspecified)	-11%	x	x	x
CNC(=O)Nc1cc(C)nn1C	2%	-1%	19µM*	u
COC(=O)N1C(=O)[C@](CC(C)C)(c2ccccc2)N1C(=O)OC	-22%	0%	13µM*	79µM*
